GDH-TPI counter-1: GDH-TPI coupled enzyme inhibition counter-screen | GDH-TPI coupled enzyme counterscreen, NADH absorbance | inhibition, % at 4.8 µM | 360,000 tested, 1.2% active | AID 588335; in the data active = inhibition above about 30%
RecA intein inh: Mtb RecA intein splicing inhibition | P9WHJ3 | cell-free RecA intein splicing, fluorescence | inhibition, % (test concentration not listed) | 290,000 tested, 0.75% active | AID 2221; in the data active = inhibition above about 30%
Target sequence (P9WHJ3 whole entry, looked up): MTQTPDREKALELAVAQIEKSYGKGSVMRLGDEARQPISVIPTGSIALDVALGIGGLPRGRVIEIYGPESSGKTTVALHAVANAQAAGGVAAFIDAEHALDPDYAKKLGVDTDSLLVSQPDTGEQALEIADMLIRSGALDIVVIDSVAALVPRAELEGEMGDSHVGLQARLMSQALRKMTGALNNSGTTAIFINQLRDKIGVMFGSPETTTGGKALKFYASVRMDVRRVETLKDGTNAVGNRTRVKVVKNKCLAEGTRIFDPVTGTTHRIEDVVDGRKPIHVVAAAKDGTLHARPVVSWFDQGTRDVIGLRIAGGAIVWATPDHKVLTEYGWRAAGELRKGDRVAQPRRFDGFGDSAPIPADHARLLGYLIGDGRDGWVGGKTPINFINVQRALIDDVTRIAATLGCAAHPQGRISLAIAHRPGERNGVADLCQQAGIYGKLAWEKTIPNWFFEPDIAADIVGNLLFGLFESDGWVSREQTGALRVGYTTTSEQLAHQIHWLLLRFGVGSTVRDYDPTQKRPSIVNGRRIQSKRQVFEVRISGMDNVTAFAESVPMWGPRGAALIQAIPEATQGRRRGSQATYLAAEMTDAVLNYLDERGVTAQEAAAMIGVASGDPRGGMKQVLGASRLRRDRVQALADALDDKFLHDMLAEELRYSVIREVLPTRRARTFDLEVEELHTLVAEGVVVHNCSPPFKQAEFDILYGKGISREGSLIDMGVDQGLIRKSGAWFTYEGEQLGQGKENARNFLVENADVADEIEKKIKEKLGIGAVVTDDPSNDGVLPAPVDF
Rv3671c protease: inhibits the M. tuberculosis serine protease Rv3671c; P9WHR9; inhibition, % at 5.96 µM; AID 2606; 320,000 tested, 0.048% active; in the data active = inhibition above about 38%;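 also: extracellular domain of Rv3671c used as enzyme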
FBA Mtb inh: inhibitors of M. tuberculosis fructose-bisphosphate aldolase; P9WQA3; inhibition, % at 1 µM; purified M. tuberculosis FBA, fluorescence read-out; 360,000 tested, 2.3% active
Mtb bLac sens: beta-lactam sensitization of Mtb H37Rv | M. tuberculosis H37Rv growth with meropenem, percent inhibition | inhibition, % at 25 µM | 330,000 tested, 0.27% active; call rule not given here;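 also: growth measured after seven days incubation then overnight dye step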
Mtb UGM inh: blocks M. tuberculosis UGM enzyme; purified UGM, fluorescence polarization probe displacement; inhibition, % at 10 µM; 320,000 tested, 0.06% active; in the data active = inhibition above about 10%, passing the limit was not always enough
Mtb FBA confirm: confirmation of M. tuberculosis fructose-bisphosphate aldolase inhibitors. shares compounds with FBA Mtb inh. purified M. tuberculosis FBA, fluorescence read-out. inhibition, % at 1 µM. 5,600 tested, 78% active
GDH-TPI counter-2: inhibits GDH-TPI coupling enzymes, flagging Mtb FBA hits | 5,600 tested, 81% active | shares compounds with FBA Mtb inh | inhibition, % at 1 µM | AID 652141 | GDH-TPI coupled enzyme counterscreen, fluorescence; in the data active = inhibition above about 10%
Each line names hits and unclear results; the compound was inactive in the other large screens (follow-up assays come after a bar, where shown). Only some compounds are listed: those with a hit (about 4% of all), similar ones and a draw of the others. Rule as the data show it, unless noted: active = inhibition above about 27%; inactive = the rest.

C=CCc1cccc2cc(C(=O)NC(C)(C)C)c(=O)oc12	none
CCc1cc(=O)oc2cc(OC3CCCCC3=O)ccc12 (stereo not given)	FBA Mtb inh 53 | Mtb FBA confirm 192 | GDH-TPI counter-2 164
CCOCCCNC(=S)Nc1ccc2nc(N3CCOCC3)cc(C)c2c1	FBA Mtb inh 32.1 | Mtb FBA confirm active | GDH-TPI counter-2 active
CCc1ccc(Nc2ncc3c(n2)CC(c2ccc(OC)cc2)CC3=O)cc1 (stereo not given)	none
CCN(CC)CCCNC(=O)c1oc2ccc3c(c2c1C)C(O)CC(C)(C)O3 (stereo not given)	FBA Mtb inh 44 (no result: Rv3671c protease) | Mtb FBA confirm 55 | GDH-TPI counter-2 43
COc1cc(/C=C/C(=O)OC(C)C(=O)NC2CCCCC2C)cc(Cl)c1OC (stereo not given)	none
N#Cc1cnc2ncnn2c1-c1ccccc1	none
COc1cc(CC(=O)N2CCN(S(=O)(=O)c3ccc(C)cc3)CC2)cc(OC)c1OC	none (no result: RecA intein inh)
COCCNC(=O)c1oc2ccc3c(c2c1C)C(O)CC(C)(C)O3 (stereo not given)	FBA Mtb inh 38 (no result: Rv3671c protease) | Mtb FBA confirm 52 | GDH-TPI counter-2 42
Cc1ccc2c(c1)=NC(=O)/C(=C/c1c(O)[nH]c(=O)[nH]c1=O)C=2	FBA Mtb inh 35 | Mtb FBA confirm 95 | GDH-TPI counter-2 65
Cc1cc(=O)oc2c(C)c(OC3CCCCC3=O)ccc12 (stereo not given)	FBA Mtb inh 39 | Mtb FBA confirm active | GDH-TPI counter-2 192
CCOc1cccc(-c2cc(NCCc3ccccn3)n3nccc3n2)c1	FBA Mtb inh 35 (no result: RecA intein inh, Rv3671c protease, Mtb bLac sens, Mtb UGM inh) | Mtb FBA confirm 87 | GDH-TPI counter-2 71
CC(=O)C1=C(O)C(=O)N(Cc2ccccc2)C1c1ccc(Cl)cc1 (stereo not given)	none
O=C(N/N=C/c1ccsc1)c1c[nH]c2ccccc12	none
Cc1c(C)c2ccc(OCC(=O)Nc3ccc(S(N)(=O)=O)cc3)c(C)c2oc1=O	FBA Mtb inh 41 | Mtb FBA confirm 78 | GDH-TPI counter-2 73
CCC(C)(C)n1nnnc1CN1CCC(NC(=O)c2ccc(Br)cc2)CC1	FBA Mtb inh 33.0 | Mtb FBA confirm inactive | GDH-TPI counter-2 inactive
CCc1ccc(CN2C(=O)c3ccccc3C2C(=O)NC(C)CC)cc1 (stereo not given)	FBA Mtb inh 105 | Mtb FBA confirm 48 | GDH-TPI counter-2 44
CCN(CC)CCOc1cc2c(nn1)Oc1ccccc1N2C	FBA Mtb inh 56.3 | Mtb FBA confirm 164.0 | GDH-TPI counter-2 153.5
O=C(O)/C=C/c1cn(-c2ccccc2)nc1-c1cc2ccccc2o1	FBA Mtb inh 90.6 | Mtb FBA confirm active | GDH-TPI counter-2 156.8
Cc1c(C)c2ccc(OCC(=O)NC(Cc3ccc(Cl)cc3)C(=O)O)cc2oc1=O (stereo not given)	FBA Mtb inh 95.5 | Mtb FBA confirm 116.4 | GDH-TPI counter-2 78.8
N#C/C(=C/c1ccccc1)C(=O)NCc1ccccc1	none
COc1ccc(/C=N/NC(=O)c2ccncc2)c(C(=O)O)c1OC	none
CCOc1ccc2[nH]c3c(NCCC(C)C)ncnc3c2c1	FBA Mtb inh 49 (no result: Rv3671c protease) | Mtb FBA confirm inactive | GDH-TPI counter-2 inactive
COc1ccc2nc3oc(C(=O)NC4CCN(Cc5ccccc5)CC4)cc3cc2c1	FBA Mtb inh 32.4 (no result: RecA intein inh) | Mtb FBA confirm inactive | GDH-TPI counter-2 inactive
O=C(CCN1C(=O)C2C3CCC(C3)C2C1=O)Nc1ccc(F)cc1 (stereo not given)	none (no result: Rv3671c protease, Mtb bLac sens, Mtb UGM inh)
c1ccc(Nc2c(-c3ccco3)nc3ccccn23)cc1	FBA Mtb inh 110.7 | Mtb FBA confirm 99.4 | GDH-TPI counter-2 71.0
CCN(CC)S(=O)(=O)c1cc(C(=O)OCC(=O)Nc2ccc(-c3nc4ccc(C)cc4s3)cc2)ccc1F	none
COc1ccc(-c2nc3ccc(C)cn3c2Cc2ccsc2)cc1OC	FBA Mtb inh 52.4 (no result: GDH-TPI counter-1, RecA intein inh, Rv3671c protease, Mtb bLac sens, Mtb UGM inh) | Mtb FBA confirm 116.2 | GDH-TPI counter-2 72.7
S=c1[nH]cc(-c2ccccc2)[nH]1	FBA Mtb inh 53.1 | Mtb FBA confirm 60.0 | GDH-TPI counter-2 59.8
O=C(O)Cn1c(-c2ccccn2)nc2ccccc21	FBA Mtb inh 56 | Mtb FBA confirm inactive | GDH-TPI counter-2 inactive
CSc1ncccc1C(=O)NCC12CC3CC(CC(C3)C1)C2	none
O=C(O)/C=C/c1cn(-c2ccccc2)nc1-c1ccccc1	none
CCCc1cc(=O)oc2cc(C)cc(OC(C)C(=O)NCCCn3ccnc3)c12 (stereo not given)	FBA Mtb inh 75 | Mtb FBA confirm 175 | GDH-TPI counter-2 164
Cc1ccc(OC(=O)N(C)C[C@@H]2OCc3cn(nn3)CCCC(=O)N([C@H](C)CO)C[C@H]2C)cc1	none (no result: RecA intein inh, Rv3671c protease, Mtb bLac sens, Mtb UGM inh)
COc1cccc(/C=C/C(=O)OCC(=O)NC2CC2)c1	FBA Mtb inh 28 (no result: RecA intein inh) | Mtb FBA confirm inactive | GDH-TPI counter-2 inactive
CCC(O)CNc1nc(SC)nc2sc3c(c12)CCN(C)C3 (stereo not given)	FBA Mtb inh 84 | Mtb FBA confirm inactive | GDH-TPI counter-2 inactive
COc1ccc(C(=O)NC2=NCCS2)cc1S(=O)(=O)N1CCOCC1	none (no result: RecA intein inh, Rv3671c protease, Mtb bLac sens, Mtb UGM inh)
COc1ccc(NC(=O)CC2C(=O)N(C)C(=S)N2Cc2ccc3c(c2)OCO3)cc1 (stereo not given)	FBA Mtb inh 80 | Mtb FBA confirm 39 | GDH-TPI counter-2 33
CCCCNc1c(-c2ccc(OC)c(SC(C)CC)c2)nc2ccc(Cl)cn12 (stereo not given)	none (no result: RecA intein inh)
CC(=O)N1CC2(CC(c3ccccc3F)=NO2)CN1c1ccc(Cl)cc1 (stereo not given)	none (no result: RecA intein inh, Rv3671c protease, Mtb bLac sens, Mtb UGM inh)
O=C(Nc1ccccc1N1CCCCC1)C1CCN(C(=O)c2ccc(Cl)cc2)CC1	none
CCSc1nnnn1-c1ccccc1	none (no result: RecA intein inh)
OCCCNc1c2ccccc2nc2ccccc12	none
COc1ccc(C(O)c2ncc(-c3ccccc3)[nH]2)c(OC)c1 (stereo not given)	none (no result: RecA intein inh, Rv3671c protease, Mtb bLac sens, Mtb UGM inh)
Nc1ncc(-c2ccc(F)cc2)nc1N1CCN(CCO)CC1	FBA Mtb inh 47 (no result: RecA intein inh, Rv3671c protease, Mtb bLac sens, Mtb UGM inh) | Mtb FBA confirm 123 | GDH-TPI counter-2 89
O=C(c1cc(-c2ccc(Cl)s2)nc2ccccc12)N1CCCC1	FBA Mtb inh 58 | Mtb FBA confirm 155 | GDH-TPI counter-2 144
